This is part of a sample that, as a whole, favours compounds with a hit. Of some 83,000 tested, about 20% had one in any assay.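 Plates (96-well) were seeded with cells, treated with compound at one concentration, and incubated for 48 hours before percent growth was determined.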 Values without a mark were called inactive. Calls of active or inactive are those of the source. The calls were made as follows: active = growth percent below 10; inactive = the rest.

This note sets out measurements from PubChem BioAssay (NCI).

Some test systems named below: T-47D breast; BT-549 breast; MDA-MB-435 melanoma; SW-620 colon; MCF7 breast; HCT-116 colon; HCC-2998 colon; KM12 colon.
Common to all, as to test: NCI-60 one-dose screen, 48 h (100 = growth as untreated, 0 = no growth, -100 = all killed)
What all share (details): 10 µM unless noted

`COC(CC(F)F)c1cn(S(=O)(=O)c2ccc(C)cc2)c2ccccc12` (configuration not stated): the growth with T-47D breast was 30.8%; in the assay with BT-549 breast it was 34.9%; in the assay on MDA-MB-435 melanoma, -43.8% (active); in the assay on SW-620 colon it was 12.9%; with MCF7 breast, 13.6%; in the assay on HCT-116 colon it was 17.2%. The values for the growth in the assay with HCC-2998 colon and in the assay with KM12 colon were 63.3% and 19.3%, respectively.
With `c1cc2c(ccc3[nH]c(-c4ccc5[nH]ncc5c4)c4c(c32)CCCC4)n1`, the growth was 38.9% in the assay on T-47D breast; 53.2% in the assay on BT-549 breast; 68.9% in the assay with MDA-MB-435 melanoma; 60.8% with SW-620 colon; 23.3% in the assay on MCF7 breast; 38% in the assay on HCT-116 colon. For the same compound, the growth is 93.6% in the assay on HCC-2998 colon and 67.9% in the assay with KM12 colon.
Consider `COc1ccc(OC)c(-c2nc(SCC(=O)c3ccc(C#N)cc3)[nH]c(=O)c2C#N)c1`, for which the growth in the assay with T-47D breast was 117%; with BT-549 breast it was 99.4%; in the assay on MDA-MB-435 melanoma it was 100%; in the assay on SW-620 colon it was 98.6%; in the assay on MCF7 breast, 100%; in the assay on HCT-116 colon, 95%. Further, the growth with HCC-2998 colon was 95.9%; in the assay on KM12 colon it was 91.8%.
As for `O=C1c2ccccc2-c2c1c1c(=O)[nH]c3ccccc3c1n2Cc1ccccc1`, the growth in the assay with T-47D breast is 62.6%; in the assay with BT-549 breast, 29.5%; in the assay on MDA-MB-435 melanoma, 71.1%; in the assay on SW-620 colon, 79.8%; with MCF7 breast it was 56.5%; with HCT-116 colon it was 41%. Besides, the growth in the assay with HCC-2998 colon is 55.4%; in the assay with KM12 colon, 71.2%.
Consider `Cn1c(=O)cc2c3c(c(NCCCO)ccc31)C(=O)c1ccccc1-2`, for which the growth with T-47D breast was 51.8%; in the assay on BT-549 breast, 73.6%; in the assay on MDA-MB-435 melanoma, 44%; in the assay with SW-620 colon, 32.6%; with MCF7 breast, 27.6%; in the assay with HCT-116 colon it was 16.5%. The growth is 49.1% with HCC-2998 colon and 42.7% in the assay with KM12 colon.
Regarding `COc1ccc(-c2ccc(-c3ccc(C(=N)N)cc3)s2)cc1Cl`, the growth in the assay with T-47D breast is 42.6%; with BT-549 breast it was 93.7%; with MDA-MB-435 melanoma it was -65.2% (active); in the assay on SW-620 colon it was -71.9% (active); with MCF7 breast it was -65.5% (active); with HCT-116 colon, -52.8% (active). For the same compound, the growth in the assay on HCC-2998 colon was -37.8% (active); with KM12 colon it was -73.2% (active).
Regarding `CCCCNC(=O)Oc1ccc(/C(=C(/C)Cc2ccc(OC)cc2)c2ccc(OCCN3CCCC3)cc2)cc1`, the growth in the assay on T-47D breast is 32.4%; in the assay with BT-549 breast, 73.8%; in the assay with MDA-MB-435 melanoma it was 55.8%; in the assay on SW-620 colon it was 72.7%; with MCF7 breast it was 17.7%; in the assay on HCT-116 colon, 39.3%. In addition, the growth with HCC-2998 colon was 64.7%; in the assay on KM12 colon, 55.3%.
In the case of `O=C(O)c1cn(C2CC2)c2cc(N3CCN(Cc4ccc5ccccc5c4O)CC3)c(F)cc2c1=O`, the growth is 30.9% in the assay with T-47D breast; -59.1% (active) in the assay with BT-549 breast; 33.6% in the assay with MDA-MB-435 melanoma; 36.1% with SW-620 colon; 17% with MCF7 breast; 14.5% in the assay with HCT-116 colon. The growth in the assay on HCC-2998 colon was 41.9%; in the assay on KM12 colon, 42.4%.
As for `Nc1ncnc2c1N=C(c1ccc(Br)cc1)CC(c1cccc(Nc3ccnc4cc(C(F)(F)F)ccc34)c1)N2` (configuration not stated), the growth in the assay with T-47D breast was 68.6%; with BT-549 breast, 105%; in the assay on MDA-MB-435 melanoma, 38.3%; in the assay on SW-620 colon, 64.1%; with MCF7 breast, 22%; in the assay on HCT-116 colon, 32.8%. The growth in the assay on HCC-2998 colon was 67.2%; in the assay on KM12 colon, 60.2%.
With `COc1ccc(/C=C/C(=O)c2cccc(OCCCCOc3cccc(C(=O)/C=C/c4ccc(OC)c(OC)c4)c3)c2)cc1OC`, the growth with T-47D breast is 43.3%; in the assay with BT-549 breast it was 60.7%; in the assay on MDA-MB-435 melanoma, 75.5%; with SW-620 colon, 89.5%; in the assay on MCF7 breast, 44.3%; in the assay on HCT-116 colon, 58.6%. Also, the growth is 116% with HCC-2998 colon and 79.1% in the assay with KM12 colon.
`O=C1c2ccc3c4c5ccc(c24)C(=O)N1CCCOCCCCOCCCNCc1ccc(cc1)CNCCCOCCCCOCCCN(C3=O)C5=O`: the growth in the assay on T-47D breast is -48.7% (active); in the assay on BT-549 breast, 68.7%; in the assay with MDA-MB-435 melanoma it was -95.4% (active); in the assay on SW-620 colon, -37.8% (active); in the assay with MCF7 breast, -58.3% (active); with HCT-116 colon, -62.9% (active). Besides, the growth is -75% (active) with HCC-2998 colon and -30.4% (active) with KM12 colon.
As for `O=C(N/N=C/c1ccc(Cl)cc1)c1[nH]c2ccc(Cl)cc2c1-c1ccccc1`, the growth is 73.9% in the assay on T-47D breast; 10.2% in the assay on BT-549 breast; -33.3% (active) in the assay with MDA-MB-435 melanoma; 37.5% in the assay with SW-620 colon; 13.5% in the assay with MCF7 breast; 7.64% (active) with HCT-116 colon. In addition, the growth in the assay on HCC-2998 colon is 26.4%; in the assay on KM12 colon it was 4.94% (active).
Regarding `Oc1c(I)cc(I)cc1CNCCN(Cc1ccccn1)Cc1ccccn1`, the growth with T-47D breast was -36% (active); in the assay with BT-549 breast, -33.6% (active); in the assay on MDA-MB-435 melanoma, -66.6% (active); in the assay with SW-620 colon, -42.5% (active); in the assay on MCF7 breast, -6.6% (active); with HCT-116 colon, -45.1% (active). Further, the growth with HCC-2998 colon was -86.8% (active); in the assay with KM12 colon it was -38.9% (active).
Regarding `Cc1cc(N2CCN(CCNc3ccnc4cc(Cl)ccc34)CC2)nc(N2CCOCC2)n1`, the growth in the assay on T-47D breast is 55.9%; with BT-549 breast it was 74.2%; in the assay on MDA-MB-435 melanoma it was 80.1%; in the assay with SW-620 colon it was 79.4%; in the assay on MCF7 breast, 53.3%; in the assay on HCT-116 colon it was 38.5%. Also, the growth in the assay with HCC-2998 colon was 37.4%; with KM12 colon it was 76.6%.
